The whole screen tested about 3,200 compounds, of which about 300 (9.4%) showed activity. For the sample, actives were picked, then their nearest neighbours and some compounds at random.
Tested on: A673/TR/shEF
Experiment: cell viability (LOESS-normalised, relative to median of negative controls) (log2 ratio); higher = more viable cells (less compound effect), active = hit call of the paper (over 3 MAD below the median)
Details: treatment time: 72 h
Outline: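 Viability of A673/TR/shEF Ewing sarcoma cells was determined by CellTiter-Glo luminescence. The cells, at 1,500 per well in 384-well plates, were grown with or without doxycycline from 24 h before compound addition to switch on EWS-FLI1 shRNA knockdown, then exposed for three days to library compounds at two or more concentrations or to DMSO controls. Signals were LOESS-corrected plate by plate, normalised to the negative-control median and log2-transformed.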

[1] = 0.025 µM, library screen: screen2, EWS-FLI1 expression: high (no doxycycline)
[2] = 0.025 µM, library screen: screen2, EWS-FLI1 expression: low (doxycycline-induced shRNA knockdown)
[3] = 0.25 µM, library screen: screen1, EWS-FLI1 expression: high (no doxycycline)
[4] = 0.25 µM, library screen: screen1, EWS-FLI1 expression: low (doxycycline-induced shRNA knockdown)
[5] = 0.25 µM, library screen: screen2, EWS-FLI1 expression: high (no doxycycline)
[6] = 0.25 µM, library screen: screen2, EWS-FLI1 expression: low (doxycycline-induced shRNA knockdown)
[7] = 2.5 µM, library screen: screen1, EWS-FLI1 expression: high (no doxycycline)
[8] = 2.5 µM, library screen: screen1, EWS-FLI1 expression: low (doxycycline-induced shRNA knockdown)
[9] = 2.5 µM, library screen: screen2, EWS-FLI1 expression: high (no doxycycline)
[10] = 2.5 µM, library screen: screen2, EWS-FLI1 expression: low (doxycycline-induced shRNA knockdown)
[11] = 25 µM, library screen: screen2, EWS-FLI1 expression: high (no doxycycline)
[12] = 25 µM, library screen: screen2, EWS-FLI1 expression: low (doxycycline-induced shRNA knockdown)
[13] = 0.103 µM, library screen: screen3, EWS-FLI1 expression: high (no doxycycline)
[14] = 0.103 µM, library screen: screen3, EWS-FLI1 expression: low (doxycycline-induced shRNA knockdown)
[15] = 0.308 µM, library screen: screen3, EWS-FLI1 expression: high (no doxycycline)
[16] = 0.308 µM, library screen: screen3, EWS-FLI1 expression: low (doxycycline-induced shRNA knockdown)
[17] = 0.926 µM, library screen: screen3, EWS-FLI1 expression: high (no doxycycline)
[18] = 0.926 µM, library screen: screen3, EWS-FLI1 expression: low (doxycycline-induced shRNA knockdown)
[19] = 2.8 µM, library screen: screen3, EWS-FLI1 expression: high (no doxycycline)
[20] = 2.8 µM, library screen: screen3, EWS-FLI1 expression: low (doxycycline-induced shRNA knockdown)
[21] = 8.3 µM, library screen: screen3, EWS-FLI1 expression: high (no doxycycline)
[22] = 8.3 µM, library screen: screen3, EWS-FLI1 expression: low (doxycycline-induced shRNA knockdown)
[23] = 25 µM, library screen: screen3, EWS-FLI1 expression: high (no doxycycline)
[24] = 25 µM, library screen: screen3, EWS-FLI1 expression: low (doxycycline-induced shRNA knockdown)
[25] = 0.025 µM, library screen: screen1, EWS-FLI1 expression: high (no doxycycline)
[26] = 0.025 µM, library screen: screen1, EWS-FLI1 expression: low (doxycycline-induced shRNA knockdown)
[27] = 25 µM, library screen: screen1, EWS-FLI1 expression: high (no doxycycline)
[28] = 25 µM, library screen: screen1, EWS-FLI1 expression: low (doxycycline-induced shRNA knockdown)

Measured: cell viability (log2)

CCN(CC)CCCC(C)Nc1c2ccc(Cl)cc2nc2ccc(OC)cc12 (centres undefined)
active: [11] -4.23 | [12] -2.71
inactive: [1] 0.148 | [2] 0.0788 | [3] 0.215 | [4] 0.197 | [5] 0.0911 | [6] 0.0849 | [7] 0.176 | [8] 0.252 | [9] 0.0338 | [10] 0.0518

CCN(CCO)CCCC(C)Nc1ccnc2cc(Cl)ccc12 (centres undefined)
inactive: [3] 0.00358 | [4] 0.138 | [7] 0.146 | [8] 0.0473

CCN(CC)CCCC(C)Nc1ccnc2cc(Cl)ccc12 (centres undefined)
inactive: [1] 0.158 | [2] 0.0518 | [3] 0.0569 | [4] 0.0751 | [5] 0.0978 | [6] 0.0902 | [7] 0.0579 | [8] 0.079 | [9] 0.0873 | [10] 0.0425 | [11] 0.0565 | [12] 0.0987

CC1(C)C(=O)CC[C@@]2(C)C1C[C@@H](O)[C@@]1(C)C3=CC(=O)O[C@@H](c4ccoc4)[C@]3(C)CCC21 (some centres undefined)
inactive: [3] 0.0874 | [4] 0.0583 | [7] 0.0284 | [8] 0.0454

COc1cc2c(cc1O)C(Cc1ccc(O)cc1)N(C)CC2 (centres undefined)
inactive: [3] 0.127 | [4] 0.111 | [7] 0.067 | [8] 0.114

O=C(O[C@@H]1Cc2c(O)cc(O)cc2O[C@@H]1c1cc(O)c(O)c(O)c1-c1c([C@H]2Oc3cc(O)cc(O)c3C[C@H]2O)cc(O)c(O)c1O)c1cc(O)c(O)c(O)c1
inactive: [3] 0.0332 | [4] 0.0641 | [7] 0.0977 | [8] -0.0327

COc1ncc(-c2ccc3nccc(-c4ccnnc4)c3c2)cc1NS(=O)(=O)c1ccc(F)cc1F
active: [13] -0.686 | [14] -0.505 | [15] -1.07 | [16] -0.722 | [17] -1.88 | [18] -1.31 | [19] -2.85 | [20] -2.24 | [21] -3.29 | [22] -2.78 | [23] -3.83 | [24] -3.59

CC(=O)Nc1ccc2c(c1)C1C=CCC1C(c1ccc(Cl)cc1Cl)N2 (centres undefined)
inactive: [3] 0.141 | [4] 0.199 | [7] 0.113 | [8] 0.349

CCOC(=O)c1c(C)cc(O)c(C)c1O
inactive: [3] 0.117 | [4] 0.0649 | [7] 0.0865 | [8] 0.119

CS(=O)(=O)c1ccc2nc(NC(=O)c3cccc(Cl)c3)sc2c1
active: [3] -0.0938
inactive: [4] 0.0657 | [7] 0.0503 | [8] 0.0275

CS(=O)(=O)c1ccc(C(=O)Nc2ccc(Cl)c(-c3ccccn3)c2)c(Cl)c1
inactive: [13] 0.0228 | [14] 0.046 | [15] 0.0359 | [16] 0.0158 | [17] 0.0316 | [18] 0.0515 | [19] 0.0335 | [20] 0.0126 | [21] 0.0254 | [22] 0.0522 | [23] 0.025 | [24] 0.0484

COC(=O)C[C@H]1C(C)(C)C(=O)[C@@H]2C[C@@]3(O)C4=CC(=O)O[C@@H](c5ccoc5)[C@]4(C)CCC3[C@@]1(C)C2=O (some centres undefined)
inactive: [3] 0.0813 | [4] 0.00839 | [7] 0.172 | [8] 0.118

COc1ccccc1C1NC(=S)NC(C)=C1C(=O)Nc1ccccc1Cl (centres undefined)
inactive: [3] 0.153 | [4] 0.0944 | [7] 0.107 | [8] 0.0425

Cc1cc(=O)c2c(O)cc(O)c(C)c2o1
inactive: [3] 0.111 | [4] 0.0695 | [7] 0.0905 | [8] 0.0937

COc1ccc(-c2nc3ccc(C4=NNC(=O)CC4C)cc3[nH]2)cc1 (centres undefined)
inactive: [13] -0.0122 | [14] 0.0487 | [15] -0.0245 | [16] -0.0302 | [17] -0.00296 | [18] -0.0241 | [19] 0.0147 | [20] -0.00868 | [21] -0.0247 | [22] 0.0168 | [23] -0.172 | [24] -0.00571

O=C(/C=C/c1ccccc1)c1c(O)cc(O)cc1O
inactive: [3] 0.0431 | [4] 0.0419 | [7] 0.0216 | [8] -0.0857

O=C(/C=C/c1cccc(S(=O)(=O)Nc2ccccc2)c1)NO
inactive: [13] 0.0161 | [14] 0.0578 | [15] 0.00773 | [16] 0.0247 | [17] -0.074 | [18] -0.000337
active: [19] -0.399 | [20] -0.113 | [21] -1.47 | [22] -0.52 | [23] -4.33 | [24] -2.11

O=C(C=Cc1ccccc1)c1ccccc1O
inactive: [3] 0.0713 | [4] 0.0789 | [7] 0.0334 | [8] 0.11

O=S(=O)(c1ccc(Br)c2ccccc12)n1ccnc1
inactive: [3] 0.091 | [4] 0.0921 | [7] 0.103 | [8] 0.117

Cc1ccc(NC(=O)c2ccc(OC3CSC3)cc2)cc1
inactive: [3] -0.0477 | [4] -0.0107 | [7] 0.0585 | [8] 0.076

CCOc1cc(C(=O)Nc2ccc([N+](=O)[O-])cc2)cc(OCC)c1OCC
inactive: [3] 0.054 | [4] 0.0461 | [7] 0.0696 | [8] -0.156

COCc1cc(C)nc(SCC(=O)NC(C)(C)C)c1C#N
inactive: [3] 0.122 | [4] 0.0633 | [7] 0.0645 | [8] -0.0386

O=C1N(c2ccccc2)c2ccccc2C1(Cc1ccncc1)Cc1ccncc1
active: [9] -0.0773
inactive: [5] 0.0704 | [6] 0.0498 | [10] 0.0762

NC(=O)NCC(N)C(=O)O (centres undefined)
inactive: [3] -0.0311 | [4] 0.00393 | [7] 0.0385 | [8] 0.0656

O=C(O)/C=C(/CC(=O)O)C(=O)O
inactive: [3] 0.0822 | [4] 0.00778 | [7] 0.03 | [8] 0.0214

O=C1C=C(O)c2ccccc2C1=O
inactive: [3] 0.0525 | [4] -0.00535 | [7] 0.0828 | [8] 0.181

CCCCCCCCCCCCCCCC(=O)O[C@H](CC(=O)[O-])C[N+](C)(C)C
inactive: [25] 0.0342 | [26] 0.0241 | [3] 0.194 | [4] 0.0339 | [7] 0.0599 | [8] -0.023
active: [27] -0.454 | [28] -0.672

CCCCCCCCCCCCCCCCCC(=O)OC(CC(=O)O)C[N+](C)(C)C (centres undefined)
inactive: [3] 0.12 | [4] -0.0279 | [5] 0.206 | [6] 0.0207 | [7] 0.187 | [8] 0.0146 | [9] 0.154 | [10] 0.133

CCCCCCCCCCCCCCCC(=O)OC(CC(=O)[O-])C[N+](C)(C)C (centres undefined)
inactive: [5] 0.153 | [6] 0.133 | [9] 0.18 | [10] 0.0929

NC(=Nc1nc2ccccc2o1)NC(=O)c1sc2ccccc2c1Cl
inactive: [3] 0.078 | [4] 0.000721 | [7] 0.0829 | [8] -0.0453

COC1=C(OC)C(=O)c2ccccc2C1=O
inactive: [5] 0.153 | [6] 0.0608 | [9] 0.12 | [10] 0.0758

O=C1c2ccccc2-c2n[nH]c3cccc1c23
inactive: [25] 0.132 | [26] 0.0656 | [3] 0.181 | [4] -0.0312 | [7] -0.0168 | [8] 0.228 | [28] 0.104
active: [27] -0.11

CCC(C)CCCCC(=O)NC(CCNCS(=O)(=O)O)C(=O)NC(C(=O)NC(CCNCS(=O)(=O)O)C(=O)NC1CCNC(=O)C(C(C)O)NC(=O)C(CCNCS(=O)(=O)O)NC(=O)C(CCNCS(=O)(=O)O)NC(=O)C(CC(C)C)NC(=O)C(CC(C)C)NC(=O)C(CCNCS(=O)(=O)O)NC1=O)C(C)O (centres undefined)
inactive: [3] 0.117 | [4] 0.0486 | [7] 0.103 | [8] -0.0146

CC(C)(O)CC[C@@H](O)[C@@](C)(O)[C@H]1CC[C@@]2(O)C3=CC(=O)[C@@H]4C[C@@H](O)[C@@H](O)C[C@]4(C)[C@H]3CC[C@]12C
inactive: [3] 0.0407 | [4] 0.101 | [7] 0.0783 | [8] 0.0234

C=C1C(CCl)(CCl)C2(Cl)C(Cl)C(Cl)C1(Cl)C2(Cl)Cl (centres undefined)
inactive: [3] 0.0656 | [4] 0.021 | [7] 0.0692 | [8] 0.132

COC(=O)[C@@H]1OC(=O)C2OC23[C@@]1(C)CCC1[C@@]2(C)CCC(=O)C(C)(C)C2C[C@@H](OC(C)=O)[C@]13C (some centres undefined)
inactive: [3] 0.0302 | [4] 0.00682 | [7] 0.123 | [8] 0.0574

O=C(/C=C/c1ccc(O)cc1O)c1ccccc1
inactive: [3] 0.0477 | [4] 0.0515 | [7] 0.136 | [8] 0.0296

COC(=O)/C=C/c1cc(O)ccc1O
inactive: [25] 0.177 | [26] 0.0349 | [3] 0.18 | [4] 0.0134 | [5] 0.108 | [6] 0.184 | [8] -0.137 | [9] 0.0473 | [10] 0.11
active: [7] -0.379 | [27] -0.809 | [28] -0.511

COc1cc(/C=C/C(=O)O)ccc1O
inactive: [3] 0.0581 | [4] -0.0401 | [7] 0.12 | [8] -0.00647

From the supplement of paper PMC6089552
